Assay outcomes as filed in PubChem.
HIF-2a inh: inhibitors of HIF-2a. 786-0 RCC cells HIF-2a reporter, luciferase luminescence, overnight. inhibition, % at 18.8 µM. actives 0.72% (n = 360,000). AID 624352;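 active = inhibition of the luminescence signal of 40% or more relative to plate controls, in a single-dose primary screen at 18.75 µM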
MITF TRPM1 inh: inhibitors of MITF-driven TRPM1 promoter in melanoma cells | AID 488899 | actives 0.83% (n = 330,000) | SK-MEL-5 TRPM1 promoter luciferase, 24 h | inhibition, % at 12.5 µM;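 active = mean inhibition across replicates of 60% or more, whatever share of single replicates reaches that level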
Shn3 3UTR inh: Schnurri-3 reporter inhibition in Clone20 osteoblasts | actives 0.52% (n = 360,000) | inhibition, % at 12.5 µM | Clone20 osteoblast Shn3 3'UTR firefly luciferase, 24 h;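 active = mean inhibition of at least 75% with every replicate also reaching 75%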
KKLEB tox: counter-screen for CF NF-kB inhibitors: cytotoxicity. KKLEB CF airway cells viability, ATPlite luminescence, overnight; stronger effect = lower value; cells stimulated with P. aeruginosa culture filtrate. activity change (cytotoxicity), % at 5 µM. actives 0.36% (n = 360,000). AID 602141;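 active = corrected activity change at or below -50% at 5 µM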
CF NFkB inh: inhibitors of cystic fibrosis induced NF-kB | actives 0.86% (n = 360,000) | inhibition, % at 5 µM | KKLEB NF-kB-GFP reporter, PAF-induced, GFP fluorescence overnight;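 active = at least 50% inhibition at 5 µM, scaled per plate between neutral and stimulator controls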;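 note: PAF is a Pseudomonas aeruginosa culture filtrate used as stimulus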
Peg3 prom inh: reduces Peg3 promoter-driven luciferase expression in HeLa; HeLa PEG-Prom luciferase reporter, luminescence, overnight; inhibition, % at 20 µM; actives 1.7% (n = 360,000);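 active = inhibition of at least 50% at 20 µM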
Mdm2-MdmX confirm: Mdm2/MdmX (human) interaction inhibition, confirmed; inhibition, % at 8 µM; actives 99% (n = 740); SaOS-2 split-luciferase Mdm2/MdmX complementation, luminescence; shares compounds with HIF-2a inh;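 active = mean inhibition of the luminescence signal across two replicates at or above 26 percent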
Target sequence (O15151 whole entry, looked up): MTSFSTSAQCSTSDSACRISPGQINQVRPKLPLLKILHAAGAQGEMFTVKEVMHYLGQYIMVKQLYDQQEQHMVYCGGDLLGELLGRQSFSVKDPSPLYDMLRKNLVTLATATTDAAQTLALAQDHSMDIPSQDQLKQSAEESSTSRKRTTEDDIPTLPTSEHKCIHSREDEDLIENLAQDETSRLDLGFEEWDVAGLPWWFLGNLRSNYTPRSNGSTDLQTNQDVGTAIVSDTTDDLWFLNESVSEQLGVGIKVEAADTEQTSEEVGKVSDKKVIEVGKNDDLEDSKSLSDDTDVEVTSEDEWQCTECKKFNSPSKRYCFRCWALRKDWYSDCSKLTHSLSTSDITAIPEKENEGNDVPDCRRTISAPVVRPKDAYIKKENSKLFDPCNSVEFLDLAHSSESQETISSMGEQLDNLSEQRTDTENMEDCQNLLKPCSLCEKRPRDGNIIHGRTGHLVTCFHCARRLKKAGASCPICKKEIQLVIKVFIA
Target sequence (Q00987 whole entry, looked up): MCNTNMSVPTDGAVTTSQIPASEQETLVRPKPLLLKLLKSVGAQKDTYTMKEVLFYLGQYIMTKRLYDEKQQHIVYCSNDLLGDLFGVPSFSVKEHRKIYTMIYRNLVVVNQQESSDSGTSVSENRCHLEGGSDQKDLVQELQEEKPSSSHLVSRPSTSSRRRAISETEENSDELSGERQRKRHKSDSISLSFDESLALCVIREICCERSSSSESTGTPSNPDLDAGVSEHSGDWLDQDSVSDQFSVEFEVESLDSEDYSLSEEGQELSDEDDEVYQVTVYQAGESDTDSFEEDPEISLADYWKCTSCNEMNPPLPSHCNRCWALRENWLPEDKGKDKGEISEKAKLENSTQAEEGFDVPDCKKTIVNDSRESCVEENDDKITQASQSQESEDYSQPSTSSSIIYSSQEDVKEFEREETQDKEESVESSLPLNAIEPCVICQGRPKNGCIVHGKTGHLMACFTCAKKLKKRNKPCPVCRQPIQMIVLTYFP
HIF-2a inh conf: HIF-2a inhibition, single concentration confirmation; shares compounds with HIF-2a inh; 786-0 RCC cells, HIF-2a luciferase reporter luminescence, overnight; inhibition, % at 18.8 µM; actives 56% (n = 1,800); AID 651580;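 active = mean inhibition across four replicates of at least 40 percent at the single tested concentration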
HIF-1a counter: counter-screen for HIF-2a inhibitors: HIF-1a inhibition in MiaPaCa-2 cells | inhibition, % at 18.8 µM | MiaPaCa-2 HIF-1a luciferase reporter, desferoxamine, overnight | AID 651589 | shares compounds with HIF-2a inh | actives 72% (n = 1,800);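 active = mean inhibition of the reporter signal across four replicates at the single tested dose of 50% or more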
Numbers stand for hits; 0 = inactive; - = no result given. Hits are enriched below; roughly 2.7% of the tested compounds scored in any of these assays.

SMILES	HIF-2a inh	MITF TRPM1 inh	Shn3 3UTR inh	KKLEB tox	CF NFkB inh	Peg3 prom inh	HIF-2a inh conf	HIF-1a counter	others
CCOC(=O)/C(=C\c1ccccc1)C(=O)c1cc(C(C)=O)c(Nc2ccccc2)s1	95	0	98	0	0	104	88	107
O=C(Nc1ccc(Nc2ccncc2)cc1)c1ccc([N+](=O)[O-])cc1	48.0	85.8	0	0	0	79.7	0	0
CC1(C(=O)N2CCC(CC3CC(c4cccc(Br)c4)=NO3)(C(=O)NCC3CCCCC3)CC2)CC1 (stereo unspecified)	0	0	0	0	0	0	-	-
Cc1cc(CSc2ccccc2)ccc1NC(=O)c1ccc(C)c([N+](=O)[O-])c1	0	0	0	0	0	0	-	-
O=C1CCN(S(=O)(=O)c2ccccc2)C2CCCCC12 (stereo unspecified)	0	0	0	0	0	0	-	-
Cn1nnnc1Sc1ncnc2scc(-c3ccc(Br)cc3)c12	93	94	96	-92	86	103	100	106	Mdm2-MdmX confirm=103
Cc1nc(S(=O)(=O)N(C)c2ccccc2)c(C#N)c(C)c1Cl	0	0	0	0	0	54	-	-	Mdm2-MdmX confirm=103
N#Cc1c(NC(=O)CSc2ncn[nH]2)sc2c1CCCCC2	90.2	79.6	0	0	0	0	96.1	70.0
O=C(Nc1cccc(C(F)(F)F)c1)Nc1ccc(N2CCCC2)c(S(=O)(=O)Nc2ccccc2Cl)c1	0	72	92	-58	59	64	-	-	Mdm2-MdmX confirm=102
COC(=O)c1cccc(NC(=O)NC(=O)c2ccccc2Cl)c1	57	0	0	0	0	0	64	0
O=C(NCc1cccnc1)/C(=C/c1ccc(-c2cccc(Cl)c2)o1)S(=O)(=O)c1ccccc1	43	0	0	0	0	0	0	0	Mdm2-MdmX confirm=103
O=C(/C(=C\c1ccccc1)c1nc2ccccc2[nH]1)c1ccc(Cl)cc1	64	0	0	0	0	87	0	100
CCc1ccc(/C=C/C(=O)c2c(C)cc(C)[nH]c2=O)cc1	51.9	0	0	0	0	63.7	0	53.5
CC(C)[C@H](NC(=O)c1ccc(Cl)cc1)C(=O)Nc1cccc(S(=O)(=O)N2CCOCC2)c1	0	-	0	0	0	0	-	-
CC1(Cc2ccc(C(F)(F)F)nc2)C(=O)Nc2cc(-c3ccccc3Cl)ccc21 (stereo unspecified)	0	-	0	0	0	0	-	-
COc1ccc(NC(=O)c2cc(C3CCCCN3C(=O)CCc3ccccc3)on2)c(C)c1 (stereo unspecified)	0	-	0	0	0	0	-	-
CCNc1nc(C)c2cc(Br)c(=O)n(CC)c2n1	55	0	0	0	0	0	0	0
Cc1cc(C)n(-c2ncnc3sc4c(c23)CC(C)CC4)n1 (stereo unspecified)	0	0	0	0	0	0	-	-
Cc1cccn2c(=O)c3cc(C(=O)NCc4ccco4)c(=N)n(CCc4ccccc4)c3nc12	0	0	0	0	0	0	-	-
CCOC(=O)Cc1csc(NC(=S)NC(=O)c2ccccc2)n1	85	0	0	0	0	0	87	0
CC1Nc2ncnc(N3CCc4ccccc4C3)c2N(Cc2ccccc2)C1=O (stereo unspecified)	0	-	0	0	0	0	-	-
COc1ccccc1NC(=S)NC1CCCCC1	0	0	0	0	0	0	-	-
COc1ccc(C(=O)NCCNc2nc3cc(C)cc(C)c3cc2C#N)c(OC)c1	66	-	-	-	-	-	82	98
Cc1c(C(=O)Nc2nonc2-c2ccc(F)cc2)oc2ccc(F)cc12	0	0	0	0	0	0	-	-	Mdm2-MdmX confirm=89.7
CNc1cc(-c2cccc(OC)c2F)nc2ccnn12	0	-	0	0	0	0	-	-
SMILES	HIF-2a inh	MITF TRPM1 inh	Shn3 3UTR inh	KKLEB tox	CF NFkB inh	Peg3 prom inh	HIF-2a inh conf	HIF-1a counter	others
CCn1c(C)nc2cc(C(=O)N/N=C/c3ccccc3)ccc21	0	0	0	0	0	0	-	-
CC(=O)NCCCNC(=S)NCCCN(Cc1ccc(Cl)cc1)c1ccc(Br)cn1	0	-	0	0	0	0	-	-
Cc1cccc(-c2ccc(O)cc2CN2CCN(c3ncc(Cc4ccccc4)cn3)CC2)c1	0	-	-	-	-	-	-	-
COc1ccc(-c2cnc(N)nc2-c2ccc(OCc3ccccc3)cc2O)cc1	0	0	0	0	0	0	-	-
FC(F)(F)c1cc(CCN2CCNC[C@@H]2c2ccccc2)cc(C(F)(F)F)c1	0	-	0	0	0	0	-	-
Oc1ccc(N=Nc2ccc3c(c2)OCCO3)c2cccnc12	0	65	93	0	0	0	-	-	Mdm2-MdmX confirm=89
N=NC(=O)c1ccccc1Nc1c(O)[nH]c2ccccc12	0	0	0	0	0	0	-	-
CCN(CC)C(=O)C1=C(C)N(Cc2ccc(OC)cc2)C(=O)C(CC(=O)NCCN2CCOCC2)C1 (stereo unspecified)	0	-	0	0	0	0	-	-
O=c1[nH]c(/C(Cl)=C/c2c(F)cccc2Cl)nc2cc(Cl)ccc12	0	0	0	0	0	0	-	-
COc1cc(OC)cc(-c2cc3nc(C)c(CCC(=O)Nc4nc(C)cs4)c(C)n3n2)c1	43	-	0	0	0	0	55	0
CCCCC(NC(=O)Cc1c(C)c2cc3c4c(oc3c(C)c2oc1=O)CCCC4)C(=O)O (stereo unspecified)	0	0	0	0	0	0	-	-
CCCc1ccc(-c2ccc(/C=C/C(=O)O)cc2)nc1	87	86	0	0	0	0	89	91
COc1ccc(/C=N/n2cnc3c([nH]c4ccc(F)cc43)c2=O)cc1CN1CCCC1	0	86	0	0	0	91	-	-	Mdm2-MdmX confirm=100
O=C(Nc1ccc(Oc2cccnc2)cc1)c1ccc([N+](=O)[O-])cc1	0	0	0	0	0	0	-	-
CC(C)(C)OC(=O)N1CCC(NC(=O)c2nc[nH]c2C(=O)NCc2ccccc2)CC1	0	0	0	0	0	0	-	-
CCS(=O)(=O)c1ncc(Cl)c(C(=O)Nc2ccc(S(=O)(=O)N3CCC(C)CC3)cc2)n1	86	97	99	-105	98	105	99	103	Mdm2-MdmX confirm=103
Cc1c(NC(=O)CSc2nnc3c4ccccc4n(CCc4ccccc4)c3n2)c(=O)n(-c2ccccc2)n1C	0	0	0	0	0	0	-	-	Mdm2-MdmX confirm=101.0
CCOC(=O)C1=C(C)N=c2sc(=Cc3cc(Cl)c(OCC(=O)O)c(Cl)c3)c(=O)n2C1c1cccc(OC)c1 (stereo unspecified)	44	-	0	0	0	0	46	0
